The term inhibition denotes the relative decrease from the control value, in per cent.

In all, about 290,000 compounds went through this assay and about 27,000 (9.3%) were called active. Shown is part of a subset that was picked to be rich in actives. A number with no mark means an inactive call. Rule as the data show it: active = inhibition mostly above about 28% (no sharp cut-off); inactive = mostly below about 43%.

This test is described as follows: A qHTS for Small Molecule Inhibitors of Shiga Toxin. Also: 0% is about no effect. Conditions: Vero cells, Shiga toxin protein synthesis inhibition reporter; at 38.7 µM, active compounds read high.
Consider `COc1ccc(CNC(=O)c2cc(C(=O)C3CC3)c[nH]2)cc1`, for which the inhibition is 27.9%.

In the case of `O=C(CN1CCN(S(=O)(=O)c2ccc(Cl)s2)CC1)NCc1ccc(Cl)cc1`, the inhibition was 34.8% (active).

Consider `CCOC(=O)CNc1nc(Cl)nc(Nc2ccccc2)n1`, for which the inhibition was 65.7% (active).

As for `Cc1ccc(Cn2ccc(NC(=O)C3C4CCC(C4)C3C(=O)O)n2)cc1` (stereo not drawn), the inhibition is -3.4%.

In the case of `CC(C)C[C@H](NC(=O)N1CCn2c1nc1ccccc12)C(=O)NC1CC1`, the inhibition is 23.3%.

As for `Cc1cc(C)cc(OCC(=O)NC(C)c2ccccc2)c1` (stereo not drawn), the inhibition was 16.2%.

On to `COc1ccc(COC(=O)N/N=C(\C)CC(=O)Nc2ccc(Cl)cc2)cc1`, for which the inhibition is -3.95%.

As to `Cc1cccc(C(=O)OC(C)CN2CCCC2)c1` (stereo not drawn), the inhibition was 5.97%.

Regarding `Cc1ccc(NC(=O)CN(C)C(=O)c2ccc(Br)o2)cc1`, the inhibition was 24.8%.

`CCOC(=O)c1cccc(NC(=O)CN2C(=O)C3CC=CCC3C2=O)c1` (stereo not drawn): the inhibition is -2.13%.

As to `CCOC(=O)Cn1c(=O)n(Cc2ccc(OC)cc2)c(=O)c2cccnc21`, the inhibition was -6.29%.

In the case of `CCNC(=O)CC1C(=O)N(c2ccc(OC)cc2)C(=O)N1CCOC` (stereo not drawn), the inhibition is -7.39%.

For `Cc1cccc(NC(=O)Nc2ccc(OCc3ccccc3)cc2)n1`, the inhibition was -8.92%.

For the compound `CCCc1ccc(OCC(O)CN2CCN(C(=O)OCC)CC2)cc1` (stereo not drawn), the inhibition is -4.04%.

Turning to `O=C(COc1ccccc1[N+](=O)[O-])NC1CC1`, the inhibition is 19.4%.

Turning to `COc1ccccc1-c1nc(C#N)c(N2CCC(C(N)=O)CC2)o1`, the inhibition was -15%.

As for `CC(C)C(=O)Nc1ccc2c(c1)oc1ccccc12`, the inhibition is 105% (active).

Take `CCc1ccc(NC(=O)Cn2nnc(C(=O)NCc3ccc(OC)cc3)c2N)cc1`: the inhibition is 6.32%.

In the case of `CN(c1ccccc1)S(=O)(=O)c1ccc(NC(=O)COc2ccccc2)cc1`, the inhibition is -5.47%.

In the case of `O=C1NN(c2ccccc2)C(=O)/C1=C/c1ccc(-c2cccc(C(=O)O)c2)o1`, the inhibition was 18.2%.

As for `COc1ccc(OC)c(S(=O)(=O)N2CCCC(C(=O)NCCc3ccccc3)C2)c1` (stereo not drawn), the inhibition was 9.04%.

For the compound `Cn1c(=O)n(C)c2cc(C(=O)Nc3ccc4c(c3)OCO4)ccc21`, the inhibition was 33.6% (active).

For `COCCOC1CCN(C(=O)c2ccc(OC)c(OC3CCN(C(C)C)CC3)c2)CC1`, the inhibition is 3.86%.

In the case of `COC(=O)c1sccc1NC(=S)Nc1ccc(C)cc1`, the inhibition is 39.9% (active).

Regarding `Cc1ccc(C(=O)NC(C)c2ccccc2)cc1Br` (stereo not drawn), the inhibition was 38.4%.

In the case of `COc1cc(/C=N\NC(=O)C2C(=O)NCC2c2ccccc2)cc(OC)c1O` (stereo not drawn), the inhibition is -11.2%.

Regarding `CCOc1ccccc1/C=N/NC(=O)CNC(=O)COc1ccccc1`, the inhibition was 11.6%.

On to `CC(=O)Nc1cc2ccc(OC(C)=O)cc2oc1=O`, for which the inhibition is -11.8%.

As for `CCOC(=O)C1(CCOc2ccccc2)CCN(Cc2cc(OC)cc(OC)c2)CC1`, the inhibition was -16.1%.

In the case of `CC(C)(C)NC(=O)C(=O)NN=C1CCCCCCC1`, the inhibition was 60.6% (active).

Consider `CCCC(=O)Nc1nc2ccc(NC(=O)c3c(F)c(F)c(OC)c(F)c3F)cc2s1`, for which the inhibition is -15.8%.

Take `Cc1cccc(NC(=O)c2ccccc2NC(=O)C(C)(C)C)n1`: the inhibition was -16.5%.

For `OC(CNCCc1ccc(Cl)cc1Cl)COc1ccccc1` (stereo not drawn), the inhibition was 2.65%.

With `O=C(NCCCn1ccnc1)c1ccccc1F`, the inhibition is -3%.

As to `CC(C)[C@H](NC(=O)N1CCn2c1nc1ccccc12)C(=O)NC1CC1`, the inhibition is 25.9%.

Turning to `COc1ccc(OCC(=O)Nc2ccc(NC(=O)c3ccco3)c(C)c2)cc1`, the inhibition was 19.3%.

On to `Nc1ccc(C(=O)Nc2ccccc2N)cc1`, for which the inhibition is 46.6%.

As for `CC(C)(O)C#Cc1ccc(CN2CCC(CO)(CCc3ccccc3)CC2)cc1`, the inhibition was -5.12%.

For the compound `Cc1cccc(NC(=O)c2ccc3ccccc3n2)n1`, the inhibition was 80.6% (active).

For `CCN1/C(=C/C(=S)Nc2ccccc2)Sc2ccccc21`, the inhibition is 62.5% (active).

Turning to `CC(C)(C)C1CCC(=NNC(=O)c2cc(-c3ccccc3)n[nH]2)CC1` (stereo not drawn), the inhibition is 5.96%.

As to `Cc1ccc(NS(=O)(=O)c2ccc(F)cc2)nc1`, the inhibition is -8.43%.

Turning to `Cc1cccc(NC(=S)Nc2ccc(Br)cc2)c1`, the inhibition is 36.6%.

On to `COc1cccc(CNC(=O)COc2cc(O)c3c(c2)OC(C)(C)CC3=O)c1`, for which the inhibition is 7.09%.

In the case of `CN(C(=O)c1ccccc1)c1nccnc1C#N`, the inhibition was -2.8%.

As for `CCn1c(SCCC(C)C)nnc1-c1c[nH]c2ccccc12`, the inhibition is -3.59%.

Consider `CC(Sc1cccc[n+]1[O-])C(=O)Nc1cccc(S(=O)(=O)N2CCOCC2)c1` (stereo not drawn), for which the inhibition is -6.74%.

Take `Cc1ccc(CNC(=O)C2CCCN2S(=O)(=O)c2ccc3c(c2)C(C)(C)C(=O)N3C)cc1` (stereo not drawn): the inhibition is -2.07%.

Consider `O=C(Nc1ccc2c(c1)OCO2)c1sc2cc(Cl)ccc2c1Cl`, for which the inhibition was -13.4%.

Take `CCOc1ccc(S(=O)(=O)N2CCCC(C(=O)N3CCC(C(N)=O)CC3)C2)cc1Cl` (stereo not drawn): the inhibition was 15.1%.

For the compound `COC(=O)C1C(=O)c2c([nH]c(C(=O)OCCSC)c2C)CC1C` (stereo not drawn), the inhibition is 57.7% (active).

For `COc1cccc(C(=O)Nc2cccnc2)c1OC`, the inhibition is 2.65%.

As to `COc1ccc2nc(Nc3nc4cc5c(cc4s3)OCCO5)sc2c1`, the inhibition was 46.4% (active).

For the compound `O=C(Nc1nnc(-c2ccc(F)cc2)s1)c1c(F)cccc1Cl`, the inhibition was 3.43%.

As to `CC(Oc1ccccc1)C(=O)Nc1c2c(nn1-c1ccccc1)CS(=O)C2` (stereo not drawn), the inhibition was -1.03%.

Consider `COc1ccc(C)cc1Nc1nc(C)nc2c1oc1ccccc12`, for which the inhibition is 2.95%.

`O=C(Cc1ccc(Br)cc1)NCCN1CCOCC1`: the inhibition was -10.9%.

Consider `COc1ccccc1NC(=O)CSc1nnc(CNC(=O)c2ccccc2F)o1`, for which the inhibition is 15.5%.

For the compound `Cc1cccc(C(=O)N2CCN(S(=O)(=O)N3CCCCC3)CC2)c1`, the inhibition is 12.6%.

Turning to `COc1ccc(Br)cc1C(=O)Nc1cccc(C)c1C`, the inhibition is 26.5%.

With `COc1cc(NS(=O)(=O)c2ccc(NC(=O)c3ccc([N+](=O)[O-])cc3)cc2)ncn1`, the inhibition is -2.79%.

In the case of `CCc1ccc(Oc2coc3cc(O)ccc3c2=O)cc1`, the inhibition is 57.1% (active).

Take `CCCCOC(=O)Nc1nnc(CC(=O)NCc2ccccc2)s1`: the inhibition is -13.9%.

Values taken from PubChem BioAssay AID2315 (National Center for Advancing Translational Sciences (NCATS), 2010).
